We go through 28 molecules from PubChem BioAssay AID504408 (Broad Institute, 2011).

Each structure is given as a SMILES string. About 5,200 (1.7%) of roughly 300,000 compounds were called active. This is one part of a sample in which actives are shown more often than they occur. Unmarked numbers belong to inactive results.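 Rule for the calls: active = mean replicate activation of at least 50% with a set share of replicates each reaching 50%; inconclusive = only one of those two conditions met; inactive = mean below 50% and too few replicates reaching it.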

The nature of the assay: HSF-1 response element luciferase induction – NIH3T3-HGL cells, MG132 stress, luminescence, single point, primary screen (AID 504408).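 Note: 0% = median of the neutral control wells and 100% = twice that signal.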 The note with it: NIH3T3-HGL HSF-1 luciferase reporter, MG132, 8 h; at 9 µM; active compounds read high; 100% = twice DMSO control signal. For orientation: Reporter assays use an easily measured gene product as a stand-in for the process of interest.
`CCN(CC(=O)Nc1c(F)cccc1F)C(=O)c1ccc(-c2ccccc2)cc1`: the activation is 0.0275%.
The same measure for `Cc1cc(Oc2ccc(Cl)cc2)nc(SCC(=O)c2ccccc2)n1`: 2.82%; for `Cc1ccc2nc(NC(=O)CSc3nc(=O)n(CCCN(C)C)c4c3CCC4)sc2c1`: 2.36%; for `Cc1cc(N/C=C\C(=O)c2ccc(Cl)c(Cl)c2)no1`: 54.6% (active).
The same measure for `N#Cc1c(N)n(CCOC(=O)c2ccc(Cl)cc2)c2nc3ccccc3nc12`: 26.8%; for `CCc1nnc(SCc2cccc(F)c2)nc1CC`: -33.8%.
As to `COn1c(-c2ccc(Cl)cc2Cl)nc2ncccc21`, the activation is 22.3%.
In the case of `COc1cc2ccccc2cc1C(=O)Nc1nc(C)c(C(C)=O)s1`, the activation was 23.8%.
The same measure for `O=C(NCCC1CCCCN1S(=O)(=O)c1ccc(F)cc1)C(=O)NC1CC1` (stereo not drawn): 3.8%; for `Cc1cc(C)n2nc(C(=O)OC(C)C(=O)c3cc(C)c(C)cc3C)nc2n1` (stereo not drawn): 4.08%; for `Cc1cc(C(=O)N/N=C/c2ccccc2[N+](=O)[O-])c(C)o1`: 58.5% (active).
Take `COC(=O)CN1C(=S)N(c2ccccc2)C(=O)C1CC(=O)Nc1ccc(Cl)cc1` (stereo not drawn): the activation is 4.42%.
As to `CCN(CC(=O)Nc1c(F)cccc1F)C(=O)c1ccc(S(=O)(=O)N2CCCCC2)cc1`, the activation is -12.7%.
For `COc1cccc(CC(=O)Nc2nc(-c3ccc(OC)c(OC)c3)cs2)c1`, the activation was 3.91%.
As for `CCC1CCC/C1=N\NC(=O)c1ccc(Cl)cc1` (stereo not drawn), the activation is 9.99%.
On to `Nc1c(-c2ccccc2)nnn1Cc1ccccc1`, for which the activation was 17.5%.
`OC(c1nc2ccccc2[nH]1)C(O)C(O)C(O)c1nc2ccccc2[nH]1` (stereo not drawn): the activation was 1.21%.
In the case of `N#Cc1ccc(C2N=C(c3ccccc3)NO2)cc1` (stereo not drawn) it was 56.2% (active).
In the case of `Cc1ccc(NC(=O)CSc2nc(=O)n(CCN(C)C)c3c2CCCC3)c(C)c1` it was -10.7%; in that of `COc1cc(SC)ccc1C(=O)Nc1nc(C)cs1`, -71.7%.
For the molecule `COC(=O)c1ccc(COC(=O)C2CCN(S(=O)(=O)c3c(Cl)cccc3Cl)CC2)o1`, the activation was -1.35%.
In the case of `COc1ccc(C(=O)Oc2ccc(-c3nnco3)cc2)cc1S(=O)(=O)N1CCOCC1` it was 7.88%; in that of `CC(=O)Nc1ccc(NC(=O)C(C)OC(=O)c2ccccc2C(=O)c2ccc(Cl)c([N+](=O)[O-])c2)cc1` (stereo not drawn), 27.5%; in that of `Cc1ccc(S(=O)(=O)N2CCC(C(=O)OCC(=O)N(C)c3ccccc3)CC2)cc1C`, -10.4%.
In the case of `Cc1cc(C)nc(SCC(=O)c2ccc(Cl)cc2)n1` it was -1.86%; in that of `Cc1ccsc1C(=O)N/N=C/c1ccc([N+](=O)[O-])cc1`, 59% (active); in that of `COc1ccc(NC(=O)CN(C)C(=O)Cc2coc3cc(C)c(C)cc23)cc1`, -0.425%.
The same measure for `O=c1oc2ccccc2cc1-c1csc(Nc2ccc(O)cc2)n1`: 125% (active).
